Data: PubChem BioAssay AID588493 (Sanford-Burnham Center for Chemical Genomics, 2011)
Where “and” joins values, the source holds several entries; their conditions need not be identical. Equal values may be shown once. Among all 360,000 compounds or so, about 2,100 (0.58%) were called active. The sample holds actives, similar compounds and a random draw of the others, so the mix is not that of the screen. Values without a mark were called inactive.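 Rule for the calls: active = inhibition at 20 µM, scaled to each plate's controls, above about 33% (limit read from the data); inactive = the rest.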

The compounds below were run against 26S proteasome non-ATPase regulatory subunit 14 (Homo sapiens) (UniProt O00487) (assay: inhibition of 26S proteasome subunit Rpn11 – biochemical, fluorescence polarization, uHTS, primary screen (AID 588493)). Conditions: human 26S proteasome, Ub4-pepOG fluorescence polarization; at 20 µM; stronger effect = higher value; 20S core pre-blocked with epoxomicin.
Sequence of 26S proteasome non-ATPase regulatory subunit 14 (Homo sapiens) (O00487 whole entry, looked up): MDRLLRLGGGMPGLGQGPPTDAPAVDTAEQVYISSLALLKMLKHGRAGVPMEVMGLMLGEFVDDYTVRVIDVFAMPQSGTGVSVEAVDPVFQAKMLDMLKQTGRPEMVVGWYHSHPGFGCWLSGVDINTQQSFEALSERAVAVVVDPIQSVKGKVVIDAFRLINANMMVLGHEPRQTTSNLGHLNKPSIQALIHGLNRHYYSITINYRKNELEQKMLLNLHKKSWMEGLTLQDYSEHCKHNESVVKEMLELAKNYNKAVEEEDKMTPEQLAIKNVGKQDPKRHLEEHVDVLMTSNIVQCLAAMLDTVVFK

Compound	inhibition
CN(C)c1ccc(-n2cccc2/C=C2/SC(=Nc3ccc(F)cc3)NC2=O)cc1	44% (active)
CC(=O)Oc1cc2c(C(=O)NCCN3CCOCC3)c(C)oc2c2ccccc12	-0.1%
O=C(CSc1cccc2cccnc12)N/N=C/c1cccnc1	71.4% (active)
COc1ccc(NC(=O)c2cn(-c3ccccc3)nc2SC)cc1	4.3%
CC1(C)NC(=O)N(CCCCSc2ccc(Cl)cc2)C1=O	1.8%
COc1cccc(CNC(=O)C2CCN(S(=O)(=O)c3cccc4cccnc34)CC2)c1	7.6%
Oc1ccc(/C=N/Nc2nc(-c3ccccc3F)nc3ccccc23)c(O)c1	43.1% (active)
C=CC1=C(C(=O)O)N2C(=O)[C@@H](NC(=O)/C(=N/OCC(=O)O)c3csc(N)n3)[C@H]2SC1	45.1% (active)
COc1ccc(NC(=O)CNC(=O)Cn2ccc3ccccc3c2=O)c(OC)c1	-3.8%
Cc1cccc(N(C(=O)c2sc(C)nc2C)C(C(=O)NCC2CCCO2)c2ccccc2)c1 (centres undefined)	-7.9%
Cc1cccc(OCc2nnc(SCc3nc4cc(C(F)(F)F)ccc4c(=O)[nH]3)o2)c1	46.5% (active)
CCOc1cc(NC(=O)c2ccccc2C(=O)O)c(OCC)cc1NC(=O)c1ccccc1F	1.8%
COc1cccc(Nc2nnc(SCC(=O)N3CC(=O)Nc4ccccc43)s2)c1	0.5%
N#Cc1cccc(NC(=O)COC(=O)c2ccccc2C(=O)c2ccc(Cl)c([N+](=O)[O-])c2)c1	-2.3%
O=C(CN1C(=O)CSc2ncccc21)N1CCOCC1	-4.6%
Nc1nonc1-n1nnc(C(=O)N/N=C/c2cc(Br)ccc2O)c1CSC1=NCCS1	43.6% (active)
CC(=NCc1ccc2c(c1)OCO2)C1=C(O)c2ccccc2C1=O	-6.8%
C/C(=N/NS(=O)(=O)c1ccccc1)c1ccc(NC(=O)C(F)(F)F)cc1	-2%
COCc1c(C(=O)N/N=C\c2cccnc2)nnn1-c1nonc1N	-1.2%
Cc1ccc(NC(=O)CN2CCc3ccccc3C2)cc1C	7.2%
COCCCNC(=S)NCCNc1nc2cc(C)c(C)cc2cc1C#N	-1.6%
Cn1cnnc1SCC(=O)Nc1ccc(N2CCOCC2)cc1	7.5%

Compound	inhibition
Cc1cccc(NC(=O)CSc2nnc(CCNC(=O)OC(C)(C)C)o2)c1C	-2.3%
COc1cccc(-c2nn(-c3ccccc3)cc2/C=C(\C#N)C(=O)NCCCn2ccnc2)c1	56% (active)
O=C(c1cccnc1)N(c1cc2sc(=O)oc2c2ccccc12)S(=O)(=O)c1ccccc1	2.8%
Cc1ccc(/C=N/NC(=O)C2=NNC(c3ccccc3)(c3ccccc3)C2)c(O)c1	3.5%
C=CCc1cc(S(=O)(=O)c2ccc(O)c(CC=C)c2)ccc1O	-1.3%
O=C(NCc1ccccc1)[C@H]1C[C@@H]1[C@H](NP(=O)(c1ccccc1)c1ccccc1)c1ccccc1	9.5%
O=C(OCc1cc2ccccc2[nH]c1=O)c1cccnc1	93.5% (active)
Cc1cc(OCC(=O)NCC(O)c2ccccc2)c2c(C)c(C)c(=O)oc2c1 (centres undefined)	-2.1%
O=P(c1ccc2c(c1)OCCO2)(N1CCOCC1)N1CCOCC1	2.8%
O=C(Oc1ccccc1C(=S)N1CCCCC1)c1cc([N+](=O)[O-])cc([N+](=O)[O-])c1	1.8%
CCCc1cc(=O)[nH]c(SCC(=O)Nc2sc3c(c2C#N)CCCC3)n1	2%
N#Cc1c(-c2ccc(Cl)cc2)c2c([nH]c1=S)CCCC2	10.1%
Cc1cc(N)n2nc(-c3ccc(C(C)(C)C)cc3)cc2n1	8.7%
CCOC(=O)CSc1nc2ccc(C)cc2n2cnnc12	3.8%
CCOC(=O)c1cc(NC(=O)SCC(=O)O)c(C)nc1C	1%
CC(C)Cn1c(CCC(=O)O)ccc1-c1cccs1	39.7% (active)
CCCCCCSc1ccc([C@@H]2[C@H]3C(=O)N(CC)C(=O)[C@H]3[C@]3(C(=O)OC)CCCCN23)cc1	40.3% (active)
CCN1CCCC1CNC(=O)c1cc2cc(OC)c(OC)cc2[nH]1 (centres undefined)	-10.4%
c1csc(-c2nnc(COc3ccc4c(c3)OCO4)o2)c1	-8.5%
Cc1cc2cc(CNC(=O)c3cccs3)ccc2[nH]1	3.4%
CCOC(=O)N1CCC(NC(=O)C(NS(=O)(=O)c2ccc3c(c2)CCN3C(=O)CC)C(C)C)CC1 (centres undefined)	46.5% (active)
CN(C)c1ccc(-n2cccc2/C=N/n2cnnc2)cc1	1.5%

Compound	inhibition
COc1ccc(NC(=O)Cn2nnc(C(=O)NCCc3ccc(OC)c(OC)c3)c2N)cc1	7%
NC(=O)Cc1ccc2sc(-c3ccccc3)nc2c1	4.7%
CCc1ccc2[nH]c(=O)c(Cc3ccccc3)c(O)c2c1	-4.6%
Cc1c(NC(=O)CSc2nnc(-c3cccnc3)n2N)c(=O)n(-c2ccccc2)n1C	0%
Fc1ccc(CNc2nc3ccccc3n3nnnc23)cc1	-38.7%
COc1ccc(Cc2cc(-c3ccc(F)cc3)n[nH]c2=O)cc1	-2%
CCC(=O)N1CCC(C(N)=O)(N2CCCCC2)CC1	-4.7%
CCS(=O)(=O)c1ccc(-c2cccc(NC(=O)c3ccc(Br)o3)c2)nn1	-4.8%
O=C(NCc1nnnn1-c1ccc(Cl)cc1)c1ccc([N+](=O)[O-])o1	-0.3%
COc1ccc(NC(=O)c2ccco2)cc1NC(=O)c1ccc(C#N)cc1F	-5.8%
CCCCOC(=O)c1ccc(NC(c2ccc(C)cc2)P(=O)(OC)OC)cc1 (centres undefined)	-3.9%
COc1cccc(CNC(=O)c2nnn(CC(=O)Nc3cc(C)ccc3C)c2N)c1	-0.5%
O=C(CNC(=O)c1ccc(Cl)cc1Cl)NCC(=O)Nc1ccccc1N1CCOCC1	-2.4%
CCC(=O)N1CCc2cc(S(=O)(=O)NC(C(=O)N3CCc4ccccc4C3)C(C)C)ccc21 (centres undefined)	1.1%
CCOc1cc(/C=C2\SC(N3CCCCC3)=NC2=O)ccc1O	46.9% (active)
CCN1C(=O)[C@@H]2[C@@H](c3ccc(-c4ccccc4)cc3)N3CCCC[C@@]3(C(=O)OC)[C@@H]2C1=O	7%
CSC1=N/C(=C\C=C\c2cccs2)C(=O)S1	41.3% (active)
COc1cccc(C2CC(c3ccccc3)=NN2S(=O)(=O)c2ccccc2)c1OC (centres undefined)	1.8%
CCCCNC(=O)C(C)N(CCN(C)C)C(=O)CCCN1C(=O)NC(c2ccc(Cl)cc2)C(C(=O)OCc2ccccc2)=C1C (centres undefined)	-1.7%
CCCC[C@H]1COCCS(=O)(=O)N1Cc1cccc(Cl)c1	7.9%
COCCNC(=S)N/N=C/c1c(C)[nH]c2ccccc12	17%
Cc1cc(OCC(=O)Nc2nccs2)c2c(C)c(C)c(=O)oc2c1	61.1% (active)

Compound	inhibition
COc1ccc(-n2c(SCC(=O)Nc3sc4c(c3C#N)CCCC4)nnc2-c2ccc(O)cc2)cc1	59.6% (active)
Cc1ccc2c(c1)N(CC(=O)N1CCOCC1)C(=O)CO2	-3.1%
COc1ccc(N(CCC(=O)NCCc2ccccc2)S(=O)(=O)c2ccc(C)cc2C)cc1	3.7%
O=C(NCc1ccccn1)C1CCN(S(=O)(=O)c2ccc(Br)cc2)CC1	-11.1%
O=C(OCCOCn1cc(Br)c(=O)[nH]c1=O)c1ccccc1	0.6%
CC(C)(C)C(=O)Nc1c(Br)c(C2CC2)nn1-c1ccccc1	9.6%
O=C(NCc1ccc(Cl)cc1)C1CCN(S(=O)(=O)c2cccs2)CC1	4.3%
COC(=O)c1c(NC(=O)CCN2CCOCC2)sc2c1CCCC2	6.6%
O=C(O)c1ccc(NN=CC2=C(N3CCOCC3)/C(=C/c3ccccc3)CC2)cc1	51.4% (active)
O=C(Nc1ccc(N2CCN(C(=O)C3CC3)CC2)cc1)c1cccs1	0.2%
COC(=O)c1c(CCl)noc1C(=O)NC(C)C	-0.8%
Cc1ccccc1CSCC(=O)NC(=O)NC(C)(C)C	4.3%
CCC(=C/c1sc2ccc3ccccc3c2[n+]1C)/C=C1\Sc2ccc3ccccc3c2N1C	70% (active)
CN(C)C(=O)c1cccc(-c2cnc3sc(NCc4ccc5c(c4)OCO5)nn23)c1	-1.9%
CCC(=O)N(C)C(c1ccccc1Cl)c1nnnn1-c1c(C)cccc1C (centres undefined)	2.8%
O=C(NCc1ccccc1Cl)C1CCN(S(=O)(=O)c2cccc3nonc23)CC1	4.7%
CONc1nc2nonc2nc1NOC	2.2%
CC(=O)N1CCN(Cc2cc(=O)oc3cc(C)ccc23)CC1	9.9%
COc1ccc(Cn2c(O)c(/C=C3/C=CC=N3)c(=O)[nH]c2=O)cc1	14.5%
Cc1cc[n+](-c2[nH]c(=O)sc2/C=N/NC(=O)c2ccccc2[O-])cc1C	-29.4%
O=C(Nc1ccc(-c2cscn2)cc1)C1CCCN(Cc2ccc(CO)o2)C1 (centres undefined)	-1.3%
Cc1c(CCC(=O)N[C@@H](CC(C)C)C(=O)O)c(=O)oc2c(C)c3oc4c(c3cc12)CCCC4	-8.5%

Compound	inhibition
Cc1cc(OCCOc2cccc3cccnc23)c(C)cc1Cl	-1.8%
CCC(C)N1CC(=O)N2Cc3[nH]c4ccccc4c3C[C@H]2C1=O (some centres undefined)	7.3%
COc1cccc(CN2C(=O)CCC2(C)C(=O)NC2CCCCCC2)c1 (centres undefined)	3.5%
COc1ccc(C2N=C(N)N=C(N)N2c2ccccc2)cc1OC (centres undefined)	6%
COc1cc(OC)cc(C(=O)NCCCn2ccnc2)c1	0.7%
O=C(Nc1cccc(Cl)c1)c1cc(S(=O)(=O)N2CCCCC2)c[nH]1	3.9%
Cc1cc2c(cc1C)N1C(=O)c3cc4ccccc4cc3NC(=O)C1C(=O)N2 (centres undefined)	7%
Cc1sc2nc(COC(=O)C(NC(=O)c3ccc(Cl)cc3Cl)C(C)C)[nH]c(=O)c2c1C (centres undefined)	56.9% (active)
CC(=O)c1sc(N/N=C/c2ccc(C(C)C)cc2)nc1C	42.3% (active)
CC1CCN(c2ccc3c(c2)S(=O)(=O)c2cc(C(=O)O)ccc2C3=O)CC1	57.1% (active)
CC(=O)c1sc(N)nc1C	-7.7% and -13.1%
O=C1CSC(=S)N1/N=C/c1ccc(O)c([N+](=O)[O-])c1	48.1% (active)
CC1(C)C(C=C(Cl)Cl)C1C(=O)N(Cc1ccc(Cl)cc1)C1CCS(=O)(=O)C1 (centres undefined)	-6.8%
COC(=O)CCSc1cc([N+](=O)[O-])cc2c1c(C1OCCS1)nn2-c1ccccc1 (centres undefined)	14%
COCC(=O)N1CCCC(C(=O)c2ccc(C(F)(F)F)cc2)C1 (centres undefined)	-0.9%
CCOC(=O)C1(CC2CCCCO2)CCN(Cc2nc(-c3cccs3)oc2C)CC1 (centres undefined)	4%
O=C1N=C(N2CCc3ccccc3C2)S/C1=C\c1ccc(O)cc1	-9.2%
COc1ccc(CC(=O)Nc2ccc(-c3nnc(-c4ccc(C)cc4)o3)cc2)cc1	32.7% (active)
Cc1nnc(N/N=C/c2ccccn2)[nH]c1=O	6.9%
Cc1ccc(Cc2c(-c3ccco3)nc3ccc(Cl)cn23)cc1	18.2%
Cc1cccc(NS(=O)(=O)c2ccc([N+](=O)[O-])cc2)n1	-2.6%
